Measured values taken from PubChem BioAssay (NCATS).
A number with no mark means an inactive call. The call rests on the fitted dose curve; in most records, active means well fitted inhibition curve with a large enough effect; inconclusive means small, poorly fitted or top-dose-only effect; inactive means flat fitted curve, though single readings scatter. Where a SMILES comes first, the peptide text is derived from it. The star is where a group is joined. Hexanoyl = CCCCCC(=O)*

The compounds below were run on Nanoluciferase (engineered Oplophorus gracilirostris luciferase) (assay: Primary Nanoluciferase (NLuc) qHTS assay for identification of artifact compounds. (AID 1845222;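 further: NLuc secreted into diluted conditioned medium of S16 cells; 0% = DMSO and -100% = no enzyme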)). Details: NLuc-conditioned medium, Nano-Glo luminescence, 5 min; series mostly up to 54.1 µM; activity, negative = inhibition: at the top concentration.
Outline: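 Using secreted nanoluciferase in S16 culture medium (0.22 um filtered, 1:55 dilution), compounds were preincubated 15 min at RT. Signal was generated with Nano-Glo reagent (1:100) over 5 min.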

SMILES | activity, negative = inhibition
COc1ccc(CCC(=O)O)c(O[C@@H]2O[C@H](CO)[C@@H](O)[C@H](O)[C@H]2O)c1 | 0.422%
Oc1ccc2c(-c3c(-c4ccccn4)nn4c3CCC4)ccnc2c1 | -15.2%
COc1cc(CO)cc(OC)c1O[C@@H]1O[C@H](CO)[C@@H](O)[C@H](O)[C@H]1O | 1.54%
C[C@]1(OC(=O)/C=C/c2ccc(O)cc2)C[C@@H](O)[C@]2(O)C=CO[C@@H](O[C@@H]3O[C@H](CO)[C@@H](O)[C@H](O)[C@H]3O)C12 (stereo partly specified) | -0.0412% [at 25.7 µM]
FC(F)(F)c1nnc2c(Sc3ccccc3)nc3ccc(Cl)cc3n12 | 3.01%
C/C(=C\CCC(C)(C)O)CCO[C@@H]1O[C@H](CO[C@@H]2O[C@@H](C)[C@H](O)[C@@H](O)[C@H]2O)[C@@H](O)[C@H](O)[C@H]1O | 3.32% [at 25.7 µM]
C=C(C(=O)O)[C@@H]1CC[C@@]2(C)CC[C@@H](O)C(=C)C2C1 (stereo partly specified) | -1.68%
O=C(CC1CC(c2ccc(F)cc2F)=NO1)N1CCOCC1 (stereo unspecified) | -1.23%
CC12CC(O)C(O)C=C1c1cc(O)cc(O)c1C(=O)O2 (stereo unspecified) | -2.65%
CC(O)C1NC(=O)C2CCCN2C1=O (stereo unspecified) | 3.99% [at 86.2 µM]
C=CC1(C)C=C2CC[C@H]3[C@@](C)(C(=O)O)CCC[C@]3(C)C2CC1 (stereo partly specified) | 1.18%
C[C@H]1[C@H](C)C[C@@H](C(=O)O)C2CC[C@]3(C)C(=CC[C@@H]4[C@@]5(C)CC[C@H](O)C(C)(C)[C@@H]5CC[C@]43C)[C@@H]21 (stereo partly specified) | 4.93%
C/C=C/C=C/C=C/C(=O)OC1C=C2C(O)OC(=O)[C@]2(O)[C@@]2(C)CCCC(C)(C)[C@H]12 (stereo partly specified) | -6.06% [at 25.7 µM]
COc1cc(/C=C/C(=O)O[C@@H]2C[C@@](O)(C(=O)O)C[C@@H](O)[C@@H]2O)ccc1O | 1.87%
COc1ccnc2[nH]cc(C(=O)C(=O)N3CCN(C(=O)c4ccccc4)CC3C)c12 (stereo unspecified) | -4%
COc1ccc2c(c1)N1C(=O)C[C@@]34C=CC[N@+]5([O-])CC[C@H]2[C@H](CC3)[C@@]145 | 4.13%

SMILES | activity, negative = inhibition
CC1(C)CC2C(O)C3=C(CC(C)(O)C2C1)C(=O)OC3 (stereo unspecified) | 0.995%
Nc1nc(COC(=O)c2ccc([N+](=O)[O-])cc2)nc(Nc2ccccc2)n1 | -8.2%
C[C@@H]1O[C@@H](O[C@@H]2[C@@H](O)[C@H](O[C@@H]3[C@@H](O)[C@@H](O)[C@H](O[C@H]4[C@H](OC(=O)[C@]56CCC(C)(C)C[C@H]5C5=CCC7[C@@]8(C)C[C@H](O)[C@H](O[C@@H]9O[C@H](C(=O)O)[C@@H](O)[C@H](O)[C@H]9O)[C@@](C)(CO)C8[C@H](O)C[C@@]7(C)[C@]5(C)C[C@H]6O)O[C@@H](CO)[C@@H]4O)O[C@H]3C)OC[C@H]2O)[C@H](O)[C@H](O)[C@H]1O (stereo partly specified) | 4.49% [at 11.6 µM]
C[C@H]1[C@@H](O)[C@H](O)C2[C@]3(C)C([C@@H](O)[C@H]4OC(=O)[C@@H]1[C@@]24C)[C@](C)(O)C=C[C@H]3O[C@@H]1O[C@H](CO)[C@@H](O)[C@H](O)[C@H]1O (stereo partly specified) | 1.6% [at 25.7 µM]
CC1(C)C2CCC1(C)C(OC(=O)C(O)(CC(=O)O)CC(=O)O)C2 (stereo unspecified) | -3.32%
C=C(C(=O)O)[C@@H]1CC[C@H](C)[C@@H]2CC(=O)C(C)=C2C1 | 2.14%
CC/C=C\[C@H](O)[C@H](O)C1=C(C)C(=O)[C@]2(O1)C(=O)N[C@@](O)(C(=O)c1ccccc1)[C@@H]2O | -6.34% [at 25.7 µM]
CC1(C)O[C@H]2CC(=O)OC[C@@]23C1=C(O)C(=O)[C@]1(C)C3CC[C@@]2(C)[C@H](c3ccoc3)OC(=O)[C@H]3O[C@]321 (stereo partly specified) | -1.06% [at 25.7 µM]
N[C@@H](CC(=O)Nc1ccc(Oc2cc(F)c(F)cc2Br)cc1)C(=O)O | -10.3%
COc1cc(O[C@@H]2O[C@H](CO[C@H]3OC[C@](O)(CO)[C@H]3O)[C@@H](O)[C@H](O)[C@H]2O)cc(OC)c1O | 0.685% [at 25.7 µM]
Cc1ccc(-c2c(-c3nn(C)c4ncnc(N5CCC(N6CCCCC6)C5)c34)cnn2C)cc1 (stereo unspecified) | 3.46%
CCCCCC(=O)N1CCC[C@H]1C(=O)N[C@@H](Cc1ccc(O)cc1)C(=O)OC (Hexanoyl-Pro-Tyr-OMe) | -13.1%
C=CCc1cc(OC)c(OC(C)C(O)c2ccc(O)c(OC)c2)c(OC)c1 (stereo unspecified) | 3.18%
C=C1C(O)CC2C(C(=O)O)=COC(O[C@@H]3O[C@H](COC(=O)c4ccc(O)cc4)[C@@H](O)[C@H](O)[C@H]3O)C12 (stereo partly specified) | -2.06% [at 25.7 µM]
CC1(C)CC=C(c2cnc3ccccc3c2)c2cc(C(=O)Nc3ccc(C(=O)O)cc3)ccc21 | 4.41%
